Pf Dd2 growth – qHTS Primary assay for Inhibitors of Plasmodium falciparum Dd2 growth in vitro; AID 1347417, 2020; hit rate 4.3% among 120,000; Potency, µM (highest dose often 28.9 µM), inactives show top-dose activity, negative = inhibition, hits mostly inhibitors; P. falciparum Dd2 growth, SYBR Green, 72 h; active = well fitted inhibition curve with a large enough effect;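 note: plate controls were DMSO vehicle for no effect and reference drug for full effect; nearly all actives have a fitted effect of over 65% in size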
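Readout: SYBR Green fluorescence, 485 nm excitation, 535 nm emission, after ~16 h lysis at 37C. Before that, Dd2-infected red cells (2.5% hematocrit) grew 72 h with compound, 29 uM top final concentration.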
Starred values were filed as active, the others as inactive; i = inactive; [ ] = remark or other dose. The full list was thinned out, with hits kept by preference. Potency is the fitted concentration of half-maximal effect.

SMILES	Pf Dd2 growth
CCC(=O)N1CCC(Cc2nc(C3CCOCC3)no2)CC1	44%
COCC(=O)N[C@@H]1CN(Cc2cn(C)nc2C)C[C@H]1CO	-8%
CCN(CC)c1cc(C)c2cc(NC(=O)c3ccc(OC)c(OC)c3)ccc2n1	-2%
CC(C)N1C[C@@H]2C[C@H]1C(=O)N(Cc1ccc(OC(F)(F)F)cc1)c1ccccc1O2	11µM*
COc1ccc(OC)c(CN2CCC3(CC2)OCCN(Cc2ccccc2)C3=O)c1	-19%[44.1 µM]
Cc1noc(C)c1-c1cc2cc(CN(C)C)oc2c(N2CCN(c3ccccn3)CC2)n1	-32%[44.1 µM]
Cc1ccc(S(=O)(=O)c2cn(Cc3ccccc3)c3cc(N4CCOCC4)c(F)cc3c2=O)cc1	7.9µM*
FC1(c2nc(-c3ccccc3)no2)CCN(C2CCOCC2)CC1	-16%
COc1ccc(C(=O)N2CCC(Oc3ccc(-c4noc(-c5ccccc5)n4)cc3)C2)cn1 (stereo not drawn)	i[5.79 µM]
COC(=O)[C@H](NC(=O)[C@@H]1C[C@@H](NC(=O)CSC)CCN1S(=O)(=O)c1ccc(OC)cc1)C(C)C	5%
O=C(NC1CCN(c2cc(-c3ccccc3)[nH]n2)CC1)c1cccc(Cl)c1	-26%
COc1ccc(CC2CCN(C(=O)c3c(C)noc3-c3ccc4c(c3)OCO4)CC2)cc1	7.9µM*
COc1ccc(-c2nc(C)nc3c2CCN(Cc2ccnn2C)CC3)cc1	i
COc1ccc(C2(C(=O)NCCC3CCN(C(=O)Nc4ccc(C)cc4)CC3)CC2)cc1	-3%
Cc1cc(-c2cnc(Nc3ccc(F)cc3)c3c2CCO3)ccn1	i
Fc1ccc(-c2nnc3ccc(NCCc4ccccn4)nn23)nc1	i
O=C([C@@H]1C[C@H](Oc2ccccc2)CN1S(=O)(=O)Cc1ccccc1)N1CCOCC1	1%
COc1ccc(CN2CCc3nc(N4CCN(C)CC4)[nH]c(=O)c3CC2)c(OC)c1	37%[5.79 µM]
O=C1CC2CCN([S+](=O)([O-])c3cccs3)CC2CCN1 (stereo not drawn)	8%
O=C([C@@H]1C[C@H](F)CN1C(=O)c1ccsc1)N1CCCCC1	4%
O=C1NC2(Cc3ccccc31)CN(Cc1c[nH]c3ccccc13)C2	-10%
CN1CCN(CCCNC(=O)c2c(OCC3CC3)cc(=O)n3c2CCCCC3)CC1	53%
CNC(=O)[C@@H]1CN(S(=O)(=O)c2ccc3c(c2)CCC3)C[C@H]1c1nc(C)no1	35%
Cc1ccc(-c2nc3ccccc3[nH]2)cc1NC(=O)COc1cccc(C)c1C	7.1µM*
O=C(c1c(O)cccc1O)N1CCOC(C(F)(F)F)C1 (stereo not drawn)	-16%
SMILES	Pf Dd2 growth
Cc1ccccc1N(C)C1CN(Cc2cccnc2)C1	13µM*
Cc1cnc(C2CCC2)n1CCNS(=O)(=O)c1ccccc1	i
CC(C)CNC(=O)CN1CN(c2ccccc2)C2(CCN(C(=O)NC3CCCCC3)CC2)C1=O	1.6µM*
CNc1cccnc1OC1CCN(S(=O)(=O)Cc2ccccc2)C1 (stereo not drawn)	-23%
CC(C)(C)C(=O)Nc1nc2c(s1)C[C@@H]1[C@](C)(CO)[C@H](O)CC[C@@]1(C)[C@@H]2CC(=O)NCCN1CCOCC1	12%
Cc1cccc(CC(=O)N2CC3CC(C2)[C@H]2CCCC(=O)N2C3)c1 (stereo partly drawn)	-1%
CC(C)(C)C1CCC2(CC1)NC(=O)N(CC(=O)NCCCc1ccccc1)C2=O (stereo not drawn)	-8%
CC(=O)Nc1ccc(CN2CCc3nc(C4CC4)nc(-c4ccc(O)cc4)c3CC2)cc1	i
COc1ccc(-c2cc(N3CCC(NC(=O)c4cccc(OC(F)(F)F)c4)C3)n[nH]2)cc1 (stereo not drawn)	-8%
O=C(Nc1cccc(C(F)(F)F)c1)O[C@@H]1CO[C@H]2[C@@H]1OC[C@@H]2NS(=O)(=O)c1cccc2cccnc12	-22%
